# Screening data: PubChem BioAssay, National Center for Advancing Translational Sciences (NCATS)
# Shown are actives, neighbours in structure and some others; about 2.4% of the full set was active somewhere.
# D2 antagonist: antagonizes the human D2 dopamine receptor. inhibition, % at 10 µM. 2% of 340,000 active. P14416. HEK293 TREx D2 cells, calcium flux, dopamine EC80; in the data active = inhibition above about 30%; inactive = below that, where a call was filed; note: 0% is about no effect
#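 In this primary screen, negative modulation is detected by tracking calcium flux after an EC80 dopamine challenge in inducible HEK293 T-REx D2 cells preexposed to test compound for 180 s.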
# D2 PAM-1: D2 dopamine receptor (human) potentiation; HEK293 T-REx D2, calcium flux, EC20 dopamine potentiation; potentiation, % at 10 µM; 0.34% of 340,000 active; AID 485347;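 active = potentiation over 3 SD above the plate norm, cut at about 30% in these data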; note: 0% is about no effect
#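 Tetracycline-induced HEK293 T-REx cells force-coupled to calcium signalling expressed D2; compounds were pin-added after a 10 s baseline, read kinetically 180 s, then an EC20 dopamine challenge followed with a further 180 s calcium read.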
# D2 ag-1: D2 dopamine receptor (human) agonism; 0.53% of 340,000 active; AID 485358; P14416; activation, % at 2 µM; HEK293 T-REx D2 cells, calcium flux agonist mode;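 active = activation over 3 SD above normal in the single-dose calcium agonist read, cut at about 30% in these data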; note: 0% is about no effect
#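 Calcium-flux readout, 1 cycle/sec over 180 s following compound pin transfer, in inducible HEK293 Trex D2 cells (force-coupled); dopamine controls included. Positive calcium responses during this window marked compounds as potential agonists.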
# D2 PAM-2: potentiates the human D2 dopamine receptor allosterically; potentiation, % (concentration not given with the values); 0.23% of 360,000 active; DiscoveRx D2 beta-arrestin cells, luminescence, 90 min; 100% = 57 uM dopamine signal; in the data active = potentiation above about 50%; inconclusive = mostly about 30% to 49%
#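 PathHunter D2 cells, attached overnight at 37 deg C, received compound in DMSO plus dopamine at EC20 (50 nM final) for 90 min at 37 deg C. Beta-arrestin recruitment was read as luminescence after 1 h with detection reagent at ambient temperature.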
# D2 ag-2: human D2 receptor agonism in beta-arrestin assay; DiscoveRx PathHunter D2 beta-arrestin, luminescence, 90 min; 100% = 57 uM dopamine signal; activation, % (no concentration beside the values); 0.084% of 360,000 active; AID 624465; in the data active = activation above about 40%; inconclusive = between about 15% and that limit
#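 DiscoveRx PathHunter D2 beta-arrestin cells (2,100/well) attached overnight, then compound-stimulated 90 min at 37 C in HBSS/10 mM HEPES/0.1% Tween-20 buffer; beta-galactosidase complementation read by luminescence after 1 h at ambient temperature. Dopamine 57 uM final (EC100) as control.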
# D3 ag: D3 receptor agonism confirmed, beta-arrestin readout. shares compounds with D2 ag-1. DiscoveRx D3 beta-arrestin cells, luminescence, 90 min. Potency, µM (highest dose often 76.9 µM), for inactives: at the top dose activation, hits mostly activators. 4% of 2,300 active. AID 720506;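 note: potency is the fitted concentration of half-maximal effect; 100% = dopamine control response; nearly all actives have a fitted effect of over 70% in size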
# Target sequence (P35462 whole entry, looked up): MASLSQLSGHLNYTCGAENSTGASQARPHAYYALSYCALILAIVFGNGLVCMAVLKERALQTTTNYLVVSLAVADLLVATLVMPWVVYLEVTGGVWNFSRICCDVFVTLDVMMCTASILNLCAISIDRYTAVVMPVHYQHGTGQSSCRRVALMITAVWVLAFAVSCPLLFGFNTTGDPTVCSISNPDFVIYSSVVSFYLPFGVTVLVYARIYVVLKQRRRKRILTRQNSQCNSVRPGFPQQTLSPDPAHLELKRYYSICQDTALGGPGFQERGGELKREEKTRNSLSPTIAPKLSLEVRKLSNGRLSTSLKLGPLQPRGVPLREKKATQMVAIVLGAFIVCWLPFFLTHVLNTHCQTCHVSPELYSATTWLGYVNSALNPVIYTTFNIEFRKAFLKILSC
# D2 ag-3: D2 receptor agonism, beta-arrestin counterscreen | shares compounds with D2 ag-1 | DiscoveRx PathHunter D2 beta-arrestin, luminescence, 90 min; response scale: percent relative to full dopamine signal | Potency, µM (top dose mostly 76.9 µM), for the others: at the top dose activation, usual class: activators | 5.9% of 2,300 active; note: potency is the fitted concentration of half-maximal effect; % of control where 0% means no effect; nearly all actives have a fitted effect of over 70% in size
# The depositor's hits bear a star; ? = inconclusive; . = not tested or not shown. Unless noted, calls come from the whole dose curve; as a rule, active = well fitted activation curve with a large enough effect; inconclusive = small, poorly fitted or top-dose-only effect; inactive = flat fitted curve, though single readings scatter.
SMILES,D2 antagonist,D2 PAM-1,D2 ag-1,D2 PAM-2,D2 ag-2,D3 ag,D2 ag-3
Cc1ccccc1-c1nc(CS(=O)(=O)CC(=O)NCc2cccc(Cl)c2)c(C)o1,.,4,0,.,.,.,.
Oc1ccc(-c2csc(-c3ccccc3)n2)cc1O,-22,-1,0,15,4,.,.
CC1CCCN(c2nc3c(c(=O)[nH]c(=O)n3C)n2CCSc2nc3ccccc3o2)C1 (centres undefined),6,12,1,-3,-3,.,.
Cc1cccc(C)c1OCC(O)CN1CCN(c2ccccn2)CC1 (centres undefined),78*,-19,77*,?,?,0.2µM*,5µM*
Cc1c(Cl)cccc1NC(=O)CCn1c(=O)c2cccn2c2ccccc21,.,-3,3,.,.,.,.
CCCN(CCC)CCCNC(=O)CC(C(=O)N1CCc2ccccc21)n1ccnc1 (centres undefined),-11,-17,8,2,2,-17%,-2%
Cn1c(N)c(C(=O)CSc2nnc(-c3cccs3)n2C2CC2)c(=O)[nH]c1=O,19,-21,77*,15,?,21%,21%
CCCS(=O)(=O)NC(=O)C1(C)CCN(C(=O)CSc2ccccc2)C1 (centres undefined),.,.,.,-12,-2,.,.
Cc1nn2c(=O)cc(COC(=O)c3ccc(NC(=O)c4cccc(Br)c4)cc3)nc2s1,.,4,1,.,.,.,.
Clc1cccc(OCCN2CCN(CCOc3cccc(Cl)c3)CC2)c1,93*,-24,74*,-15,?,?,25%
COc1ccccc1/C=C/CN1CCN(c2ccccc2)CC1,77*,-26,77*,7,12,4%,?
O=C(c1ccco1)N1CCN(Cc2ccc(F)cc2Cl)CC1,58*,-26,79*,23,?,29%,?
CC(C)(C)OC(=O)N1CCC(c2c(C(=O)O)cnn2-c2ccccc2Cl)CC1,13,-2,-1,-13,-2,.,.
CCCN1C(=O)C(NC(=O)c2ccccc2OC)(C(F)(F)F)C(C(=O)OC)=C1C (centres undefined),.,-4,1,.,.,.,.
Cc1oc(-c2ccccc2Cl)nc1CS(=O)CC(=O)N1CCN(c2ccccc2)CC1 (centres undefined),-16,-3,43*,15,3,0%,4%
CCOC(=O)N/N=C/c1cc(OC)c(O)c(OC)c1,-15,-7,0,-10,4,.,.
CCC1CCCCN1C(=O)COc1cc(=O)n(C)c2ccccc12 (centres undefined),-16,-5,1,0,-2,.,.
N#CC1(NC(=O)CN2CCc3ccccc3C2)CCCC1,8,-32,16,0,4,1%,10%
O=S(=O)(c1ccccc1F)N1CCN(CCOc2ccccc2)CC1,39*,-21,31*,-28,-1,21%,16%
CC(Sc1nc(=O)cc(N)n1CCc1ccccc1)C(=O)Nc1ccccc1C#N (centres undefined),.,-6,0,.,.,.,.
Cc1ccc(C(=O)N2CCC(C(=O)c3ccc(F)cc3)CC2)cc1,.,.,.,-20,-2,.,.
Cc1ccc(C)c(NC(=S)N2CCN(c3ccccn3)CC2)c1,-16,-5,19,-14,-2,0%,3%
CCOC(=O)c1c(C)[nH]c(C)c1S(=O)(=O)N(C)CC(=O)Nc1ccc(C)cc1C,.,-3,0,.,.,.,.
O=C(CN1CCN(c2ccccn2)CC1)Nc1cccc(S(=O)(=O)N2CCCC2)c1,60*,-34,60*,-17,3,?,28µM*
COc1cc2c(cc1OC)C(COc1ccc3c(C)cc(=O)oc3c1)N(C(=O)c1cccc(C)c1)CC2 (centres undefined),.,-11,0,.,.,.,.
SMILES,D2 antagonist,D2 PAM-1,D2 ag-1,D2 PAM-2,D2 ag-2,D3 ag,D2 ag-3
Cc1ccc(CN2CCN(C(=O)C3CCC3)CC2)cc1,-14,-1,0,-10,2,.,.
CCC(=O)N1CCc2cc(S(=O)(=O)CCC(=O)Nc3cccc(C)n3)ccc21,-15,-14,35*,0,2,0%,1%
Cc1csc(SCC(=O)Nc2ccccc2C)n1,7,17,0,-23,-4,.,.
Cc1ccc(F)cc1NC(=O)CN1CCN(c2ccccn2)CC1,50*,-8,27,-9,?,19%,?
O=C(Nc1cccc(S(=O)(=O)N2CCCC2)c1)[C@@H]1O[C@H](CO)[C@@H](O)[C@H]1O,.,.,.,-4,2,.,.
O=C(NN1C(=O)/C(=C/c2cc([N+](=O)[O-])ccc2O)SC1=S)c1ccccc1O,-2,-9,1,.,.,.,.
COc1ccc(NC(=O)N2CCC(C(=O)c3ccc(F)cc3)CC2)cc1,-15,8,0,-15,1,.,.
O=C(NCCN1CCOCC1)c1cccc(Br)c1,.,.,.,-6,2,.,.
Cn1c(=O)cc(SCC(=O)NCCCN2CCN(c3ccc(F)cc3)CC2)c2ccccc21,91*,-26,33*,-34,2,-5%,9%
O=c1c(CN2CCN(c3ccccn3)CC2)coc2ccccc12,79*,-17,88*,19,?,11%,?
Cc1cc(C)c2oc(C(=O)Nc3nc4ccc(Cl)cc4s3)cc(=O)c2c1,.,-2,1,.,.,.,.
CCCC(=O)Nc1nc(C(=O)OCC)cs1,-14,6,0,-4,-2,.,.
N#CCCN(C(=O)COC(=O)COc1ccccc1Cc1ccccc1)c1ccccc1,7,-8,1,1,-2,-6%,0%
O=C(Cc1ccccc1)NNC(=S)Nc1ccc(Cl)cc1,5,-20,44*,-19,-7,1%,-4%
COc1ccc(N=Cc2ccccc2O)cc1,.,.,.,-2,-2,.,.
CCOc1ccc(CCNC(=O)c2c(C)oc3ncn(CC(C)C)c(=O)c23)cc1,.,-1,-1,.,.,.,.
COC(=O)CCC(C)N1CCC(Oc2ccc(C(=O)N3CCCC3)cc2)CC1 (centres undefined),9,-18,52*,-20,-4,7%,6%
O=S(=O)(NCC(c1cccnc1)N1CCN(Cc2ccccc2)CC1)c1cc(F)ccc1F (centres undefined),43*,-15,70*,-5,11,4%,17%
CCOC(=O)c1sc(NC(=O)c2c(CC)noc2C)nc1C,0,-10,0,0,-1,-2%,-1%
Cc1ccc(C(=O)CCC(=O)OCC(=O)N2c3ccccc3NC(=O)C2(C)C)cc1,.,.,.,-18,-1,.,.
